PubChem BioAssay AID488821 (National Center for Advancing Translational Sciences (NCATS), 2010)
Results filed as inconclusive are left out. Unmarked numbers belong to inactive results. The source made the active and inactive calls. The call rests on the fitted dose curve; in most records, active means well fitted inhibition curve with a large enough effect; inconclusive means small, poorly fitted or top-dose-only effect, or effect the other way; inactive means flat fitted curve, though single readings scatter.

experiment: Counterscreen Assay for Enhancers of SMN2 Splice Variant Expression: Modulation of SMN1 Expression for Further Probe SAR; settings: HEK293 SMN1-luciferase reporter, luminescence, 30-36 h; series mostly up to 46.1 µM; activity change, negative = inhibition: at the top concentration
Text: NIH Chemical Genomics Center [NCGC] NIH Molecular Libraries Probe Production centers Network [MLPCN] MLPCN Grant: R03 MH084179-01 Assay Submitter (PI): Elliot Androphy NCGC Assay Overview: Spinal muscular atrophy (SMA) is caused by insufficient levels of the survival motor neuron protein SMN. The SMN locus on chromosome 5q13 contains two inverted copies of SMN called SMN1 and SMN2 which are 99% identical at the amino acid level. SMN1 is a fully functional protein and SMN2 skips exon 7 90% of the time. Skipping of exon 7 produces non-functional protein product. 10% of the SMN2 protein includes exon 7 and is fully functional. In the SMA disease state, mutations in the SMN1 locus are the cause of the disease state. Because only 10% of SMN2 is of the fully functional form, it is not sufficient to overcome the deficiency produced by the loss of the SMN1 product. A therapy that either increases the amount of SMN2 product made increases the inclusion of exon 7 has been proposed for the treatment of SMA. We have designed an assay to identify small molecules that can increase the amount of functional SMN2 product by appending a luciferase reporter gene after the native SMN2 gene, such that inclusion of exon 7 in the expressed product places the luciferase sequence in frame, thus generating functional luciferase enzyme. As a counterscreen for nonspecific modulators of expression, we have run compounds through a similar assay that measures expression of an SMN1-luciferase chimera.
NCGC Assay Protocol Summary: This screen utilizes a luciferase reporter gene assay, combining the promoter with the major portion of the native SMN1 cDNA (exons 1 -7, intron 8 , exon 8 fused to luciferase) stably expressed in HEK293 cells. Compounds that increase luciferase signal presumably enhance expression of the functional SMN1 splice variant. Passaging media contained DMEM w/ glutamax (+phenol red) 10% FCS, 1x pen/strep, 200 ug/ml hygro, 1x sodium pyruvate. Assay media contained DMEM w/ glutamax (-phenol red) 10% FCS, 1x pen strep, 1x pyruvate Sequence, Parameter, Value, Description (1) Cells, 5 uL, 2000 cells/well, 1536 TC treated White solid bottom plate (2) Time, 10-12 hours, 37C 5% CO2 (3) Compound, 23 nl, MLSMR Library (4) Control Compound, 23 nL, Sodium butyrate st 4.5mM (final) conc (5) Time, 30-36 hours, 37C 5% CO2 (6) Reagent, 3 ul, One Glo (TM) from Promega (7) Time, 5-15 minutes, Room temp (8) Detector, Viewlux: luminescent read, 60 second integration, high speed 2x binning Keywords: Spinal muscular atrophy, SMA, SMN2, high throughput screening, MLSMR, MLPCN, NIH Roadmap, qHTS and NCGC

| Structure (SMILES) | activity change, negative = inhibition [%] | Potency |
| --- | --- | --- |
| O=C(NCCCCc1ccccc1)C1CCN(c2nc(-c3ccc(Br)cc3)cs2)CC1 | -12.8 | – |
| NC(=O)C1CCN(c2nc(-c3ccc4c(c3)CCO4)cs2)CC1 | -6.44 | – |
| O=C(NCc1ccccc1)C1CCN(c2nc(-c3ccc(Br)cc3)cs2)CC1 | -14.5 | – |
| NC(=O)C1CCN(c2nc(-c3ccccc3)cs2)CC1 | -16.6 | – |
| O=C(c1ccco1)N1CCN(c2nc(-c3ccc(Br)cc3)cs2)CC1 | -26.7 | – |
| NC(=O)C1CCN(c2ncc(-c3ccc4c(c3)OCO4)s2)CC1 | – | 0.972 µM (active) |
| NC(=O)C1CCN(c2nccc(Cl)n2)CC1 | -13.7 | – |
| NC(=O)C1CCN(c2ncc(-c3ccc4c(c3)OCCO4)s2)CC1 | – | 1.22 µM (active) |
| CC(=O)N1CCN(c2nc(-c3ccc(Br)cc3)cs2)CC1 | – | 15.4 µM (active) |
| c1c[nH]c(C2CCN(c3ncc(-c4ccc5c(c4)OCCCO5)s3)CC2)n1 | – | 9.72 µM (active) |
| NC(=O)C1CCN(c2ncc(Br)s2)CC1 | -5.62 | – |
| Cc1ccc(-c2cnc(N3CCC(C(N)=O)CC3)s2)cc1 | – | 2.44 µM (active) |
| COc1ccc(-c2cnc(N3CCC(C(N)=O)CC3)s2)cc1OC | -10.1 | – |
| NC(=O)C1CCN(c2nc(-c3cccc4ccccc34)cs2)CC1 | -3.85 | – |
| CSc1ccc(-c2cnc(N3CCC(C(N)=O)CC3)s2)cc1 | – | 0.972 µM (active) |
| NC(=O)C1CCN(c2nc(-c3ccc(N)cc3)cs2)CC1 | 7.68 | – |
| CC(C)Oc1ccc(-c2csc(N3CCC(C(N)=O)CC3)n2)cc1 | -20.3 | – |
| CN(C)c1cccc(-c2nccc(N3CCC(C(N)=O)CC3)n2)c1 | 14.2 | – |
| O=C(Nc1ccccc1)C1CCN(c2ncc(-c3ccc4c(c3)OCCCO4)s2)CC1 | – | 0.487 µM (active) |
| CC(C)Oc1cccc(-c2cnc(N3CCC(C(N)=O)CC3)s2)c1 | – | 4.87 µM (active) |

| Structure (SMILES) | activity change, negative = inhibition [%] | Potency |
| --- | --- | --- |
| CC(C)Oc1cccc(-c2ccnc(N3CCC(C(N)=O)CC3)n2)c1 | – | 9.72 µM (active) |
| COc1ccccc1-c1csc(N2CCC(C(N)=O)CC2)n1 | 9.84 | – |
| COc1cc(OC)cc(-c2csc(N3CCC(C(N)=O)CC3)n2)c1 | 13.7 | – |
| CC(C)(C)c1ccc(-c2csc(N3CCC(C(N)=O)CC3)n2)cc1 | -21 | – |
| NC(=O)C1CCN(c2nc(-c3ccc(OCc4ccccc4)cc3)cs2)CC1 | -12.4 | – |
| NC(=O)C1CCN(c2nc(-c3ccc([N+](=O)[O-])cc3)cs2)CC1 | -14.7 | – |
| NC(=O)C1CCN(c2nccc(-c3ccc(Br)cc3)n2)CC1 | – | 12.2 µM (active) |
| O=C(C1CCN(c2nc(-c3ccc(Br)cc3)cs2)CC1)N1CCOCC1 | -15.1 | – |
| CN(C)c1cccc(-c2nnc(N3CCC(C(N)=O)CC3)s2)c1 | – | 6.14 µM (active) |
| NC(=O)C1CCN(c2ncc(-c3ccc4c(c3)OC(F)(F)O4)s2)CC1 | – | 15.4 µM (active) |
| Nc1nc(N)c2c(OCC3CCN(Cc4ccccc4F)CC3)cccc2n1 | – | 19.4 µM (active) |
| N#Cc1ccc(-c2csc(N3CCC(C(N)=O)CC3)n2)cc1 | -8.95 | – |
| NC(=O)C1CCN(c2nc(-c3cccc(Br)c3)cs2)CC1 | -9.64 | – |
| CNC(=O)C1CCN(c2nc(-c3ccc(Br)cc3)cs2)CC1 | -20.8 | – |
| CC(C)COc1ccc(-c2csc(N3CCC(C(N)=O)CC3)n2)cc1 | -19.3 | – |
| CS(=O)(=O)N1CCN(c2nc(-c3ccc(Br)cc3)cs2)CC1 | -18.3 | – |
| O=C(NCCc1ccccc1)C1CCN(c2nc(-c3ccc(Br)cc3)cs2)CC1 | -15.8 | – |
| NC(=O)C1CCN(c2nc(-c3ccc(C(F)(F)F)cc3)cs2)CC1 | -27.4 | – |
| N#Cc1cccc(-c2csc(N3CCC(C(N)=O)CC3)n2)c1 | 6.78 | – |
| Cc1ccc(-c2nnc(N3CCC(C(N)=O)CC3)s2)cc1 | – | 6.14 µM (active) |
